# From PubChem BioAssay AID588579 (National Center for Advancing Translational Sciences (NCATS), 2011)
# “And” between values parts separate entries of the source, which are not always exact repeats. Identical values can stand only once. Among all 400,000 compounds or so, about 2,200 (0.55%) were called active. About 1% were inconclusive and are not listed. Calls follow the shape of the dose curve; as a rule, active = well fitted inhibition curve with a large enough effect; inconclusive = small, poorly fitted or top-dose-only effect, or another doubt; inactive = no such curve, though single readings can be large or run the other way. Only a selection was taken, and actives are over-represented in it overall. More than one record can exist for a structure, and the calls need not agree.
# Target: DNA polymerase kappa (Homo sapiens) (UniProt Q9UBT6)
# Sequence (Q9UBT6 whole entry, looked up): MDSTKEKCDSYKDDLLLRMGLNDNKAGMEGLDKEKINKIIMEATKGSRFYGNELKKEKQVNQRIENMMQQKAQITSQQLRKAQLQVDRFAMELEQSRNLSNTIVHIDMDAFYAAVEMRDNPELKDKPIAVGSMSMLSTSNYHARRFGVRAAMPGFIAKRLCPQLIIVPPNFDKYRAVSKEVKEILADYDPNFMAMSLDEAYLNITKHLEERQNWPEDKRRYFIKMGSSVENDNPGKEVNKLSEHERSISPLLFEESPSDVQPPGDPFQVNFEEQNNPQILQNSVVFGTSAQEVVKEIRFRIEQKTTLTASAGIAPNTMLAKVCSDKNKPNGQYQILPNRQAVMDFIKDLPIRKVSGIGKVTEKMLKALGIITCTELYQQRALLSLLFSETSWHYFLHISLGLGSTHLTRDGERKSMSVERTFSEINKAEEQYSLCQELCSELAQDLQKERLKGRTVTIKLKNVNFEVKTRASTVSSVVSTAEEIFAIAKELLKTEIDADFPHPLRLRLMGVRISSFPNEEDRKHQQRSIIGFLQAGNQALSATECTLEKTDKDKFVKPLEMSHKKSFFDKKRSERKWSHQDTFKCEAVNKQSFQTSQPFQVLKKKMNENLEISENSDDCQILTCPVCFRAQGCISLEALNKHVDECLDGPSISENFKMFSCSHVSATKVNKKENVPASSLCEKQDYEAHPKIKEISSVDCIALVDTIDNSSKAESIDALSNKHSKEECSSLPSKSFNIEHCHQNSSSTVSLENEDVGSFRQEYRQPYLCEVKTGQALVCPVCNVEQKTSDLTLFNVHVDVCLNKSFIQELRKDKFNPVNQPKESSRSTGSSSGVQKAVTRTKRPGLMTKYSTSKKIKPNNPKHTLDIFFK
# Assay: qHTS for Inhibitors of Polymerase Kappa
# Details: purified Pol kappa, fluorescent DNA synthesis assay, 10 min; series mostly up to 60.1 µM; activity, negative = inhibition: at the top concentration
# Method: The processing and repair of DNA interstrand crosslinks (ICL) in eukaryotic cells are extremely complex, potentially involving multiple DNA repair and damage tolerance pathways, including homologous recombination, nucleotide excision repair, translesion synthesis (TLS), and cell cycle checkpoints.
# To that end, in a collaboration between the Oregon Health & Science University and the NIH Chemical Genomics Center a 1536-well high-throughput screen was developed. This fluorescent screen was assayed against the NIH Molecular Libraries Small Molecule Repository (MLSMR) to discover inhibitors of Pol Kappa.
# NIH Chemical Genomics Center [NCGC]
# NIH Molecular Libraries Probe Centers Network [MLPCN]
# Assay Submitter (PI): Stephen Lloyd, Oregon Health & Science University
# Three microliters of reagents (buffer in column 3 and 4 as negative control and 10 nM Pol kappa in columns 1, 2, and 5-48) were dispensed into a 1536-well black solid-bottom plate. Compounds (23 nL) were transferred via Kalypsys pin tool equipped with 1536-pin array. The plates were then incubated for 15 min at room temperature, and 1 uL substrate (50 nM final concentration) were then added to start the reaction and kinetically read twice at 0 min and 10 min on the Viewlux reader
# % is scaled to controls: 0 for no effect and ±100 for the full control effect; potency is read from the fitted curve at half-maximal effect.
SMILES,Potency,"activity, negative = inhibition"
NCCCCC(N)C(=O)O (centres undefined),inactive,
C[C@@H]1C[C@@H]2O[C@H]2/C=C\C=C\C(=O)Cc2c(Cl)c(O)cc(O)c2C(=O)O1,39.8 µM (active),
CCN(CC)c1nc(C)cc(OP(=S)(OC)OC)n1,,14.8% (inactive)
COC1CC(OC2CC[C@@]3(C=O)C4CC[C@]5(C)C(C6=CC(=O)OC6)CC[C@@]5(O)C4CC[C@]3(O)C2)OC(C)C1O (some centres undefined),,-7.19% (inactive)
CCCN(C/C=C/I)C1CCc2ccc(O)cc2C1 (centres undefined),,-4.88% [at 19.4 µM] (inactive)
CC[C@@H]1CN2CC[C@@H]1C[C@H]2[C@H](O)c1ccnc2ccc(OC)cc12,,-10.2% [at 19.4 µM] (inactive)
O=C1CCc2cccc3c2N1CC3,,-11.9% [at 12 µM] (inactive)
CC[C@]1(O)C(=O)OCc2c1cc1n(c2=O)Cc2cc3ccccc3nc2-1,,-8.67% [at 19.4 µM] (inactive)
C[C@@H]1C[C@H]2CC[C@H](O2)[C@H](C)C(=O)O[C@@H](C)C[C@@H]2CC[C@@H](O2)[C@@H](C)C(=O)O[C@H](C)C[C@H]2CC[C@H](O2)[C@H](C)C(=O)O[C@@H](C)C[C@@H]2CC[C@@H](O2)[C@@H](C)C(=O)O1,,6.33% (inactive)
CN[C@@H]1C[C@H]2O[C@@](C)([C@@H]1OC)n1c3ccccc3c3c4c(c5c6ccccc6n2c5c31)C(=O)NC4,inactive,
CC[N+](C)(CC)CCC[n+]1c(-c2ccccc2)c2cc(N)ccc2c2ccc(N)cc21,6.31 µM (active),
N#Cc1cc(Br)c(O)c(Br)c1,,12.6% (inactive)
CCCCCCCCCCCCN=C(N)N,,23.6% (inactive)
CC(C)(C)c1ccc(CN2C(=O)CN=C(c3ccccc3)c3ccccc32)cc1,,-14.9% [at 107 µM] (inactive)
CN1CCN(C(=O)O[C@@H]2c3nccnc3C(=O)N2c2ccc(Cl)cn2)CC1,,-8.72% [at 19.4 µM] (inactive)
C=CCSSCC=C,,-7.05% (inactive)
C/C(=C\C=C/[C@@H](C)C(=O)O)[C@H]1CN[C@H](C(=O)O)[C@@H]1CC(=O)O,,-13.7% [at 19.4 µM] (inactive)
O=C(Nc1cccc(F)c1)N1CC[C@@]2(CCCN(C(=O)Oc3ccccc3)C2)C1,,-3.75% (inactive)
CC(=O)OC1C2CCC3C1(CC(O)[C@@]1(O)[C@@H](CC(O)C1(C)C)[C@]3(C)O)C[C@@]2(C)O (some centres undefined),,0.942% (inactive)
Cc1cccc2c3c(ccc12)C1=C(C(=O)C3=O)C(C)CO1 (centres undefined),20 µM (active),
N#CC(C#N)=Cc1cc(O)c(O)c([N+](=O)[O-])c1,2.82 µM (active),
CO[C@@H]1C[C@@H](C[C@H]2CC[C@H](C)[C@@H]([C@@H](C)C(=O)O)O2)O[C@]2(O[C@](C)([C@H]3CC[C@@](C)(C4OC([C@H]5O[C@@](O)(CO)[C@H](C)C[C@@H]5C)C[C@@H]4C)O3)C[C@H]2C)[C@@H]1C (some centres undefined),,0.283% [at 19.4 µM] (inactive)

SMILES,Potency,"activity, negative = inhibition"
COc1cccc(N2C(=O)NC(=O)/C(=C\c3ccc([N+](=O)[O-])s3)C2=O)c1,25.1 µM (active),
C[C@]12O[C@H](C[C@@]1(O)C(=O)O)n1c3ccccc3c3c4c(c5c6ccccc6n2c5c31)CNC4=O,,-9.21% (inactive)
c1ccc(CN2CC[C@@]3(CCCNC3)C2)cc1,,-4.77% (inactive)
c1ccc2sc(SNC3CCCCC3)nc2c1,,-5.44% (inactive)
CC(C)(O)c1[se]c2ccccc2c1I,,-19.7% [at 107 µM] (inactive)
C[C@]12CC[C@@H]3c4ccc(O)cc4C[C@@H](CCCCCCCCCS(=O)CCCC(F)(F)C(F)(F)F)C3[C@@H]1CC[C@@H]2O (some centres undefined),,-16.9% (inactive)
c1ccc(CCCCN2CCC(c3ccccc3)CC2)cc1,inactive,
Cc1cc(/C=C2/C(=O)NC(=O)N(Cc3ccco3)C2=O)c(C)n1-c1ccc(C(=O)O)cc1,50.1 µM (active),
CC1=CC(=O)C2=C(C)C[C@H](O)[C@H]3[C@H](C)C(=O)O[C@@H]3C12 (some centres undefined),,-5.66% [at 19.4 µM] (inactive)
NC[C@H](O)c1ccc(O)cc1,,-4.18% [at 12 µM] (inactive)
CN(C)C1C(=O)C(C(N)=O)=C(O)[C@@]2(O)C(=O)C3=C(O)c4c(O)cccc4[C@@](C)(O)C3C[C@@H]12 (some centres undefined),,-12% [at 19.4 µM] (inactive)
CN(C)C[C@H]1CCCC[C@]1(O)c1cccc(O)c1,,15.6% (inactive)
O=C1CC(=O)N(Cc2ccccc2)C(=O)N1CCCCCCN1C(=O)CC(=O)N(Cc2ccccc2)C1=O,22.4 µM (active),
CCCCCCCCc1[se]c2ccccc2c1Br,,-2.11% (inactive)
CC(C)(c1ccc(OC[C@@H]2CO2)cc1)c1ccc(OC[C@H]2CO2)cc1,,-11.1% [at 19.4 µM] (inactive)
COc1ccc(N2C(=O)/C(=C/c3ccco3)C(=O)NC2=S)cc1,4.47 µM (active),
CC(C)(Cc1c[nH]c2ccc(Cl)cc12)NCCOc1ccccc1OCC1CC1,inactive,
COc1ccc(C2Oc3c(I)c(OC)cc(OC)c3CC2O)cc1OC (centres undefined),,1.84% (inactive)
N[C@H](Cc1o[nH]c(=O)c1Cl)C(=O)O,,-6.05% [at 19.4 µM] (inactive)
CCN1C[C@]2(COC)C(O)C[C@H](OC)[C@@]34C5C[C@]6(O)C(OC)C(O)[C@](OC(C)=O)(C5C6OC(=O)c5ccccc5)C(C(OC)C23)C14 (some centres undefined),,2.42% (inactive)
COC([CH2][Hg])CNC(=O)c1ccccc1OCC(=O)O (centres undefined),,4.39% [at 19.4 µM] (inactive)
CCN1C[C@]2(C)CC[C@H](O)[C@@]34[C@@H]5CC6[C@@H](OC)C[C@@](O)([C@@H]5[C@@H]6O)[C@H](C[C@@H]23)[C@H]14,,-3.02% [at 12 µM] (inactive)

SMILES,Potency,"activity, negative = inhibition"
N[C@H](C(=O)O)c1cc(=O)[nH]o1,,-6.61% [at 19.4 µM] (inactive)
ClCCN(CCCl)c1ccc(C=Nc2ccc(/C=C/c3ccnc4ccccc34)cc2)cc1,,-11.1% [at 107 µM] (inactive)
Fc1ccc(C(OCCN2CCN(C/C=C\c3ccccc3)CC2)c2ccc(F)cc2)cc1,,-16.7% [at 19.4 µM] (inactive)
C[C@@]12CC[C@H]3[C@@H](CC[C@]4(O)C[C@H](O)CC[C@@]34C=O)[C@]1(O)CC[C@@H]2C1=CC(=O)OC1,,-6.33% [at 12 µM] (inactive)
CN(C)[C@@H]1C(=O)C(C(N)=O)=C(O)[C@@]2(O)C(=O)C3=C(O)c4c(O)cccc4[C@@](C)(O)C3CC12 (some centres undefined),,-10.9% (inactive)
C[C@H]1C/C=C/[C@@H]2[C@@H]3O[C@]3(C)[C@@H](C)[C@H]3[C@H](Cc4ccccc4)NC(=O)[C@]32OC(=O)O/C=C/[C@](C)(O)C1=O,,-10.2% [at 12 µM] (inactive)
Nc1ccc(-c2ccc(N)c(N)c2)cc1N,,11.1% (inactive)
CCCCC/C=C\C/C=C\C/C=C\C/C=C\CCCCCC(=O)NCCO,,2.79% [at 19.4 µM] (inactive)
C=CCN1CCC2(C)c3cc(O)ccc3CC1[C@@H]2C (some centres undefined),,7.6% [at 19.4 µM] (inactive)
CO[C@H]1[C@@H](O)[C@@H](C)O[C@H](O[C@H]2[C@H](Oc3cccc4c(O)c5c(=O)oc6ccc(C)c7c(=O)oc(c34)c5c67)O[C@H](C)[C@H](O)[C@@H]2O)[C@@H]1O,35.5 µM (active),
CN1[C@@H]2CC[C@H]1CC(OC(=O)c1cc(Cl)cc(Cl)c1)C2 (some centres undefined),,-5.99% [at 19.4 µM] (inactive)
c1ccc(N2CC[C@@]3(CCCNC3)C2)nc1,,8.04% (inactive)
CC(=O)[O][Sn]([c]1ccccc1)([c]1ccccc1)[c]1ccccc1,,4.82% (inactive)
Cc1c(C(=O)O)cccc1-n1c(C)cc(/C=C2\C(=O)NC(=O)N(c3ccc4c(c3)OCO4)C2=O)c1C,44.7 µM (active),
COc1ccc2[nH]cc(CCNCc3ccc(Br)cc3)c2c1,,2.66% [at 19.4 µM] (inactive)
O=C(N/N=C/c1ccc([N+](=O)[O-])o1)c1cc([N+](=O)[O-])cc([N+](=O)[O-])c1O,,-2.87% [at 19.4 µM] (inactive)
CC(CCC(=O)O)C1CCC2C3C(O)C[C@@H]4CC(O)CC[C@@]4(C)C3CC[C@@]12C (some centres undefined),,-1.37% (inactive)
C[C@@]12CCC3C(CC[C@@H]4CC(O)CC[C@@]34C)C1CCC2O (some centres undefined),,2.74% (inactive)
CN=C(NC#N)NCCSCc1nc[nH]c1C,inactive and 28.2 µM (active),
O=C1NC(=O)N(c2ccccc2)C(=O)/C1=C/c1ccc([N+](=O)[O-])s1,31.6 µM (active),
